Mtb betalactam – beta-lactam sensitization of Mtb H37Rv, H37Rv | M. tuberculosis H37Rv growth with meropenem, percent inhibition | inhibition, % at 25 µM | hit rate 0.27% among 330,000 | AID 434955, 2010; call rule not given here;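 note: growth measured after seven days incubation then overnight dye step; 0% = bacteria only wells and 100% = bacteria with antibiotic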
Mtb FBA inh – Mtb FBA enzyme inhibitors, primary screen, biochemical, fluorescence, strain H37Rv; Fructose-bisphosphate aldolase (Mycobacterium tuberculosis (strain ATCC 25618 / H37Rv)), …; inhibition, % at 1 µM; purified M. tuberculosis FBA, fluorescence read-out; AID 588726, 2011; hit rate 2.3% among 360,000; in the data active = inhibition above about 27%;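 note: 0% = vehicle and 100% = reference inhibitor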
UGM FP inh – M. tuberculosis UGM enzyme inhibitors, primary screen, biochemical, fluorescence polarization, single point; UDP-galactopyranose mutase (Mycobacterium tuberculosis (strain ATCC 25618 / H37Rv)), …; purified UGM, fluorescence polarization probe displacement; inhibition, % at 10 µM; hit rate 0.06% among 320,000; in the data active = inhibition above about 10%, passing the limit was not always enough
RecA splice inh – Mtb RecA intein splicing inhibitors, primary screen, biochemical, fluorescence, HTS | Protein RecA (Mycobacterium tuberculosis (strain ATCC 25618 / H37Rv)), P9WHJ3 | cell-free RecA intein splicing | inhibition, % (concentration not given with the values) | hit rate 0.75% among 290,000; in the data active = inhibition above about 30%;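 note: 0% = vehicle wells and 100% = reference inhibitor control wells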
GDH-TPI inh – GDH-TPI coupling enzyme inhibitors, primary screen, artefact control for M. tuberculosis FBA inhibitor project, biochemical, absorbance, full deck; inhibition, % at 4.8 µM; hit rate 1.2% among 360,000; AID 588335, 2011; GDH-TPI coupled enzyme counterscreen, NADH absorbance; in the data active = inhibition above about 30%;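 note: 0% = DMSO wells and 100% = wells lacking the enzyme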
Rv3671c protease – Rv3671c serine protease inhibitors, primary screen, biochemical, fluorescence polarization, M. tuberculosis H37Rv. P9WHR9. inhibition, % at 5.96 µM. hit rate 0.048% among 320,000. AID 2606, 2010; in the data active = inhibition above about 38%;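 note: extracellular domain of Rv3671c used as enzyme; 0% = enzyme with DMSO and 100% = no enzyme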
Target sequence (P9WHR9 whole entry, looked up, the tested form may be a part): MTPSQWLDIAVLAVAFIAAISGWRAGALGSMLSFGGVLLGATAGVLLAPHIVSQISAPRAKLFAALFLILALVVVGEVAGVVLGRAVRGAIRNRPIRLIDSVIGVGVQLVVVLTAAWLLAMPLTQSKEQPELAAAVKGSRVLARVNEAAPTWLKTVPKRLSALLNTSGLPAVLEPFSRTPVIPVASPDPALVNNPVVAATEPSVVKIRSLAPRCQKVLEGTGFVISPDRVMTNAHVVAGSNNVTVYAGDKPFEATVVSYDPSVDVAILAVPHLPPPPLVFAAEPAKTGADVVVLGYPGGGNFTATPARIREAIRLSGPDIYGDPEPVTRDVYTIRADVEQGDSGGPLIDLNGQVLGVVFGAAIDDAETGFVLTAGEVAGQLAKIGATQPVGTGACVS
* = called active by the depositor; i = inactive; ? = inconclusive; nt = no result shown; + = active, no number. Shown are actives, neighbours in structure and some others; about 4% of the full set was active somewhere.

SMILES	Mtb betalactam	Mtb FBA inh	UGM FP inh	RecA splice inh	GDH-TPI inh	Rv3671c protease
CC1=NOC(=O)/C1=C/c1ccc(N(C)C)cc1	-3.6	nt	-2.1	0.2	nt	-4.7
Cc1cc2oc(=O)cc(CN3CCC(C)CC3)c2cc1Cl	28.9	1.4	2.0	4.1	-0.5	-21.6
CC1(CC(=O)N/N=C/c2cc(Br)c(O)cc2O)OCCO1	6.0	2.7	4.2	-3.7	47.8*	0.2
CCOC(=O)CCc1c(C)nc2c(c(C)nn2-c2ccccc2)c1C	5.2	1.9	-0.9	0.9	-2.2	1.8
CCOc1ccccc1/C=N/Nc1ccnc(=O)[nH]1	2.1	-0.8	1.0	-1.5	25.6	nt
O=C1N/C(=N/N=C/c2ccc(O)cc2)SC1Cc1ccccc1 (centres undefined)	19.0	-5.0	2.2	-3.4	62.0*	-25.7
NS(=O)(=O)c1ccc(CNC(=O)Cn2nc(C(F)F)cc2C(F)F)cc1	-5.7	-0.4	0.1	nt	4.8	1.3
COc1cc2c(C#N)c(N3CCOCC3)nc(N)c2c(N)n1	-10.2	31.6*	-2.4	1.6	7.7	-0.6
CS(=O)(=O)Nc1cccc(C2=NN(C(=O)c3ccco3)C(c3cccs3)C2)c1 (centres undefined)	-9.6	-1.0	-1.5	0.7	19.1	-3.9
COc1ccc(N(CC(=O)N/N=C/c2ccc(-c3ccc([N+](=O)[O-])cc3)o2)S(=O)(=O)c2ccc(C)cc2)cc1	90.9	1.3	14.0*	-11.4	-2.9	0.8
CC1COc2c(N3CCN(C)CC3)c(F)cc3c(=O)c(C(=O)O)cn1c23 (centres undefined)	100.0	96.6*	3.0	-1.8	25.4	-13.4
COc1ccc(C(=O)/C=C/c2cccc(OCc3ccccc3)c2)cc1CSCC(=O)O	0.6	0.6	-0.1	12.3	16.7	-9.6
Cc1ccc(Cc2c(-c3ccco3)nc3ccc(Br)cn23)cc1	nt	-4.6	nt	nt	nt	nt
c1ccc2c(c1)nc(Nc1ccc(N3CCCCC3)cc1)c1nncn12	1.9	2.0	-0.4	-5.7	43.9*	-3.5
O=C(NNC(=O)c1ccccc1[N+](=O)[O-])c1ccc(NS(=O)(=O)c2cccs2)cc1	-7.0	1.7	-2.4	-3.2	-5.6	4.3
O=C(Nc1ccccc1Cl)Nc1ccnn1C1CCN(C(=O)c2cscn2)CC1	6.9	2.1	-2.6	11.3	7.7	0.6
C=CCn1c(=N)n(CC(=O)c2ccc(Br)cc2)c2ccccc21	13.8	-2.6	-1.3	7.5	7.6	-11.0
O=S(=O)(N/N=C\c1ccccc1O)c1ccc(Cl)cc1	3.8	-0.2	-0.3	1.5	6.9	nt
Cc1cc(=O)oc2cc(OC(=O)CCCCCN3C(=O)c4ccccc4C3=O)ccc12	69.2	152.9*	3.8	0.3	9.6	-5.6
COc1cccc2c1cc1c(=O)n(CC(=O)N3CCC(C)CC3)nc(C)n12	?	+	-2.5	-2.2	9.6	1.5
Cc1cccc(NC(=O)c2cc3c(=O)n4ccccc4nc3s2)c1	9.0	13.3	1.6	-71.0	-1.1	0.3
COc1ccc(S(=O)(=O)N2CCc3ccccc3C2)cc1	-3.3	1.1	1.7	0.7	-5.3	0.9
CCOC(=O)CNC(=O)c1ccccc1	-12.7	-1.9	1.9	-3.0	5.0	-8.3
O=C(/C(=C(\O)c1ccccc1)c1nc2ccccc2[nH]1)c1ccccc1	53.3	2.4	-2.1	-9.8	39.7*	4.0
Cc1c(C(=O)N2CCN(C3CCS(=O)(=O)C3)CC2)oc2c(F)cccc12 (centres undefined)	-2.9	6.4	0.8	nt	2.8	-1.3
CC1CCCCC1NC(=O)c1cc2c(=O)n3ccccc3nc2n1C (centres undefined)	2.6	180.2*	-2.0	i	10.4	-6.6
